# ELG1 genotox – qHTS screen for small molecules that induce genotoxicity in human embryonic kidney (HEK293T) cells expressing luciferase-tagged ELG1 | HEK293T ELG1-luciferase reporter, luminescence, 16 h | Potency, µM (top dose mostly 46 µM), for inactives: at the top dose activity change, positive = activation, usual class: activators | hit rate 1.3% among 330,000; further: % of control where 0% means no effect; nearly all actives have a fitted effect of over 60% in size
#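 16 hr compound incubation (37 °C, 5% CO2) of HEK293T cells carrying luciferase-tagged ELG1; luciferase then measured by ONE-Glo luminescence after 30 min at RT.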
# NPC1 prom act – qHTS Assay for NPC1 Promoter Activators. Huh7 NPC1 promoter luciferase reporter, 24 h. Potency, µM (doses to about 9.22 µM), for the others: at the top dose activation, usual class: activators. hit rate 2.4% among 320,000. AID 485313, 2010; further: % of control where 0% means no effect; nearly all actives have a fitted effect of over 60% in size
#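 NPC1 promoter–luciferase Huh7 cells; 24 h compound; luminescence.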
# FLuc modulator – qHTS profiling assay for firefly luciferase inhibitor/activator using purifed enzyme and Km concentrations of substrates (counterscreen for miR-21 project) | Luciferin 4-monooxygenase (Photinus pyralis), P08659 | purified FLuc, Km substrates, luminescence inhibition | AID 588342, 2011 | hit rate 6.9% among 360,000 | Potency, µM (series often up to 57.5 µM), inactives show at the top dose activity change, negative = inhibition, most hits filed as inhibitors;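 further: plate controls were vehicle for no effect and reference inhibitor for full effect; nearly all actives have a fitted effect of over 55% in size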
# Target sequence (P08659 whole entry, looked up): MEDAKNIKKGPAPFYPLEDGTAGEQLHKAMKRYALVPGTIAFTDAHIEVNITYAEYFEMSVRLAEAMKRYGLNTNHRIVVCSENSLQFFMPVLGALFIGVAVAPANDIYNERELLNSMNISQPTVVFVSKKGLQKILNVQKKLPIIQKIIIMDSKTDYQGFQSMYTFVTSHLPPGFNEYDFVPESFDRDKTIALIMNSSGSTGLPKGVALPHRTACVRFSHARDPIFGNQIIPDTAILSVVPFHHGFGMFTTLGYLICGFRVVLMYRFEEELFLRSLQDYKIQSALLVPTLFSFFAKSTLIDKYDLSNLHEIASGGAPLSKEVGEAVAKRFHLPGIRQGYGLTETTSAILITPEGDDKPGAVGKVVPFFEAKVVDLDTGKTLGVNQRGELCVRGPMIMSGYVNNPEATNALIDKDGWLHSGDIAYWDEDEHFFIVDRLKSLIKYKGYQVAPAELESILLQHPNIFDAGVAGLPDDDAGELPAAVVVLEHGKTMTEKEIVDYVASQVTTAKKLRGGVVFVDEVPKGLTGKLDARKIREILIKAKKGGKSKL
#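 Purified P. pyralis luciferase (10nM final) with 10uM D-luciferin and 10uM ATP (Km levels) in 50mM Tris acetate pH 7.5, 10mM Mg acetate, 0.01% Tween-20, 0.05% BSA; qHTS 6-point titration, ~60 µM downward; luminescence read.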
# Rab9 prom act – qHTS Assay for Rab9 Promoter Activators | Huh7 Rab9 promoter-luciferase reporter, luminescence, 24 h | Potency, µM (doses to about 9.22 µM), for inactives: at the highest dose activation, negative = inhibition, most hits filed as activators | hit rate 2.8% among 320,000 | AID 485297, 2010; further: % of control where 0% means no effect; nearly all actives have a fitted effect of over 60% in size
#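 Using Huh7 cells stably transfected with Rab9 promoter–luciferase, compounds were incubated 24 h at 37 °C, 5% CO2; luciferase luminescence was read 10 min after reagent addition.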
# KinaseGlo FLuc – Counterscreen for Luciferase (Kinase-Glo TM) Inhibition | Luciferin 4-monooxygenase (Photuris pensylvanica), Q27757 | Kinase-Glo luciferase, ATP luminescence, 8 min | Potency, µM (titrated, usually from 38.3 µM), without a hit: at the top dose activity change, negative = inhibition, usual class: inhibitors | hit rate 0.28% among 200,000 | AID 1379, 2008; further: on the % scale 0 is the no-effect control and ±100 the full control effect; nearly all actives have a fitted effect of over 60% in size
#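 Inhibition of Kinase-Glo luciferase light generation was assessed at 10 uM ATP in pH 7.2 imidazole buffer, with luminescence measured after eight minutes at ambient temperature.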
# SMN2 splice enh – qHTS Assay for Enhancers of SMN2 Splice Variant Expression. Potency, µM (top dose mostly 46.1 µM), for inactives: at the highest dose activity change, positive = activation, actives largely listed as activators. hit rate 2.8% among 210,000. HEK293 SMN2-luciferase splicing reporter, luminescence, 30-36 h. AID 1458, 2008; further: % of control where 0% means no effect; nearly all actives have a fitted effect of over 55% in size
#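 HEK293 cells carry an SMN2 […]–luciferase reporter in which exon 7 inclusion puts luciferase in frame. Cells were plated 10-12 h before compound addition, then incubated 30-36 h at 37C. ONE-Glo luminescence was read; sodium butyrate at 4.5 mM final served as control.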
# The depositor's hits bear a star; ? = inconclusive; . = no result given; [ ] = remark or other dose. In the library only some 7.5% were active in any assay of this set; here they are far more common. The call rests on the fitted dose curve; in most records, active means well fitted curve in the direction sought with a large enough effect; inconclusive means small, poorly fitted or top-dose-only effect, or another doubt; inactive means no such curve, though single readings can be large; an effect the other way counts as inactive or inconclusive. Potency means the concentration at half of the fitted maximal effect.
SMILES,ELG1 genotox,NPC1 prom act,FLuc modulator,Rab9 prom act,KinaseGlo FLuc,SMN2 splice enh
CCc1c(C)sc(NC(=O)Cc2ccccc2C)c1C(=O)N1CCOCC1,-1%,-9%,2%,-6%,.,.
Cc1ccc(-c2nc3c4ccccc4ccn3c2CN2CCCCC2)cc1,9%,1%,?,12%,.,.
CCCC(=O)N/N=C1\CS(=O)(=O)N(C)c2ccsc21,1%,7%,0%,0%,4%,-13%
Cc1ccc(-c2nc(C)c(CCNC(=O)c3ccco3)s2)cc1,.,.,17µM*,.,.,.
O=C(Nc1nc2cc3c(cc2s1)OCCO3)c1ccco1,?,?,0.11µM*,0.79µM*,.,.
C(=N\N1CCOCC1)/c1nc(-c2ccccc2)n2ccccc12,3%,1%,-4%,9%,-1%,4%
Cc1ccccc1NC(=O)CSc1nccn1C,.,.,3%,.,.,-11%
O=C1/C(=C\c2cccs2)N=C(c2cccs2)N1Nc1ccccc1,-5%,-3%,21µM*,-18%,-6%,-6%
COc1ccc(S(=O)(=O)NCCc2csc3nc(-c4ccc(Cl)cc4)nn23)cc1C,.,.,6%,.,.,.
Nn1c(SCC(=O)Nc2cc(S(=O)(=O)N3CCOCC3)ccc2Cl)nnc1-c1cccnc1,2%,1%,-1%,11%,-2%,-3%
Cc1nc2nc(SCC(=O)NCCc3ccccc3)nn2c(C)c1Cc1c(F)cccc1Cl,.,.,-13%,.,.,3%
CCN1CCN(Cc2ccc(NC(=O)Nc3ccccc3)cc2)CC1,6.5µM*,2.8µM*,6µM*,1.4µM*,4%,-3%
O=C(Nc1nc2c(s1)CCCC2)C1CCCN1C(=O)c1cccs1 (stereo not given),2%,2%,2%,-1%,12%,0%
Cc1ccccc1NC(=O)Nc1ccc2c(c1)OCO2,?,?,?,2.8µM*,.,.
CCOC(=O)c1ccc(NC(=O)C2=C(C)Nc3nc(SCc4ccc(Cl)cc4)nn3C2c2ccc(C)cc2)cc1 (stereo not given),.,.,1%,.,.,-1%
Cc1cc(OCC(=O)NC2CC(C)(C)NC(C)(C)C2)c2c(C)cc(=O)oc2c1,0%[9.26 µM],-7%,-1%,1%,.,.
CCc1ccc(NC(=O)c2cnn3ccccc23)cc1,0.18µM*,0.32µM*,0.34µM*,0.11µM*,-18%,1.8µM*
CCOC(=O)N/N=C/c1ccc(N(CC)CC)cc1O,?,-11%,24µM*,-2%,-1%,?
CCOc1ccc(NC(=O)Nc2nnc(N3CCCCC3C)s2)cc1 (stereo not given),.,.,-2%,.,.,.
Fc1ccc(SCCc2ccccn2)cc1,?,22%,17µM*,?,.,.
CNc1nc(-c2c[nH]c3ccccc23)cs1,8%,10%,?,13%,-2%,12%
COc1cc2ccccc2cc1C(=O)Nc1ccc(C)cn1,2.9µM*,?,3µM*,?,.,.
COc1ccc(NC(=O)c2ccccn2)cc1OC,?,?,17µM*,4µM*,-17%,?
CC(C)N1C(=O)CCC1C(=O)NCCc1ccc(Cl)cc1 (stereo not given),2%,1%,2%,-9%,13%,-11%
O=C(Nc1ccc2[nH]ncc2c1)c1ccccc1Br,8%,3.2µM*,17µM*,?,.,.
SMILES,ELG1 genotox,NPC1 prom act,FLuc modulator,Rab9 prom act,KinaseGlo FLuc,SMN2 splice enh
CCOC(=O)c1sc(NC(=O)c2c(C)nn(Cc3ccccc3)c2C)cc1C,-25%,1%,21µM*,-8%,-1%,-12%
Cn1c(CSc2nc3ccccc3s2)nc2ccccc21,13µM*,?,11µM*,?,-7%,16µM*
Clc1ccccc1-c1nnc(-c2cccnc2)o1,23µM*,4µM*,15µM*,?,.,.
COc1ccc(CNC(=O)c2cnn(-c3ccc(F)cc3)c2-n2cccc2)cc1,.,.,-17%,.,.,.
C/C(=N\NC(=O)c1ccccc1O)c1cccs1,?,0.56µM*,7.6µM*,0.56µM*,11µM*,3.5µM*
O=C1CC(c2nc(-c3ccccc3)no2)CN1c1ccccc1 (stereo not given),.,.,-4%,.,.,.
Cc1ccc(O)c(C=Nc2ccc3[nH]ncc3c2)c1,-3%,5%,19µM*,-6%,-3%,23%
CCCCN(C(=O)NC(=O)Nc1nc2ccc(OC)cc2s1)S(C)(=O)=O,8.2µM*,?,24µM*,?,-25%,22µM*
Cc1cc(NC(=O)c2cccc(Br)c2)n[nH]1,?,?,19µM*,?,.,.
CCC(C(=O)N1CCN(c2ccccc2F)CC1)n1nc(C)c2sc3ccccc3c2c1=O (stereo not given),.,.,15µM*,.,.,.
COc1ccc2nc(NC(=O)Nc3ccccc3)sc2c1,?,?,0.48µM*,0.71µM*,-2%,0.89µM*
O=C(CCCc1cccs1)Nc1nc2c(s1)CCCC2,?,?,24µM*,?,-1%,16µM*
C(=N\Nc1nc(Nc2ccccc2)nc(Nc2ccccc2)n1)/c1cccnc1,-6%,3%,?,4%,-3%,3%
CN1N=C2c3ccccc3CCC2C1c1ccc(C(F)(F)F)cc1 (stereo not given),0%,26%,?,24%,.,.
NCCC[C@@H](CC(=O)N[C@@H]1CCNC[C@H]1C(=O)N[C@H](CC(=O)N[C@@H](CCC(=O)O)CC(=O)O)Cc1ccccc1)NC(=O)C[C@H](Cc1ccccc1)NC(=O)[C@@H]1CNCC[C@H]1N,.,.,.,.,3%,-3%
CC(=O)c1cccc(NC(=S)NC(=O)c2ccccc2)c1,?,?,7.6µM*,2.2µM*,3%,?
COc1ccc(NC(=O)N2CC3(CCN(C(=O)c4c(C)noc4C)CC3)C2)cc1,.,.,.,.,-2%,-9%
Cc1ccc(C(=O)N2CCN(CCc3ccncc3)CC2)cc1,.,.,-1%,.,.,.
O=C(NC(=S)Nc1ccc(N2CCOCC2)cc1)c1cccc(Cl)c1,-2%,1%,-10%,2%,0%,-8%
O=C(c1ccc(O)cc1)c1ccc(O)cc1O,3%,-1%,-17%,-4%,.,.
CCOc1ccccc1C(=O)N(Cc1cc(OC)c(OC)c(OC)c1)c1ccccn1,.,.,-3%,.,.,.
O=C1CCc2ccc(NS(=O)(=O)c3ccc(F)cc3)cc2N1,18µM*,0%,-5%,13%,1%,?
Cc1cc(C)cc(Nc2nnc(-n3nc(C)cc3C)c3ccccc23)c1,.,.,-20%,.,.,3%
O=C(/C=C/c1ccc2c(c1)OCO2)NCc1ccco1,14%,-1%,?,-1%,-2%,27%
COc1ccc(N(CC(=O)Nc2cccc(C(C)=O)c2)S(=O)(=O)c2ccccc2)c(OC)c1,.,.,-8%,.,.,-8%
CSc1ncccc1C(=O)Nc1ccncc1,2%,12%,3%,-5%,.,.

# Source: PubChem (National Center for Advancing Translational Sciences (NCATS))
